Legend:
Assay in all cases: DAPPL (digital affinity profiling via proximity ligation, sequencing); 10 mM Tris-HCl pH 7.5, 50 mM NaCl, 1 mM DTT, 4% glycerol, room temperature, 30 min; GST-TFs on glutathione beads, 16-mer random dsDNA library, 0.1% formaldehyde crosslink after washing; high values mean tight binding
Conditions in all cases: protein: recombinant; tags: N-terminal GST; dsDNA, one strand shown
FLI1 = target: T1, FLI1 (Homo sapiens, UniProt Q01543 1-452)
T1 sequence: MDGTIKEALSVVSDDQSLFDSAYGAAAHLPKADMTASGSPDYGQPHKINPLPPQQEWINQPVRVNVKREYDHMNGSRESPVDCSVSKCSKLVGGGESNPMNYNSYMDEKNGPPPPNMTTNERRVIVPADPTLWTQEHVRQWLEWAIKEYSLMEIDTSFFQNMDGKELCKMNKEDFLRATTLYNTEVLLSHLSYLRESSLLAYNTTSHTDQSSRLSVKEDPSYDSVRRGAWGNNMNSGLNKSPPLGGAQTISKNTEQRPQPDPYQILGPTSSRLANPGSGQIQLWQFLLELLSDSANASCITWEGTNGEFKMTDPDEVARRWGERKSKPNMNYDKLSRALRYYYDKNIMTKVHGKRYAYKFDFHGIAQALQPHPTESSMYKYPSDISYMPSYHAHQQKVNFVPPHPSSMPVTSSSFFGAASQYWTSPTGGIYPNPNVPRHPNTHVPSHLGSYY
How it was run: (§1)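 Binding signal is each hexamer's read frequency for a factor divided by its frequency in the tag-only sample. The factors were GST-fused human transcription factors from yeast, captured on glutathione beads, DNA-barcoded and pooled with that sample. Pools were incubated with 200 nmole of a random double-stranded 16-mer DNA library in Tris/NaCl/DTT/glycerol buffer at room temperature for 30 min, then washed, crosslinked with 0.1% formaldehyde, proximity-ligated with BsaI/T4 ligase (1 h, 37 °C), PCR-amplified and sequenced on an Illumina NextSeq500.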

ELK1 = target: T2, ELK1 (Homo sapiens, UniProt P19419 1-428)
T2 sequence: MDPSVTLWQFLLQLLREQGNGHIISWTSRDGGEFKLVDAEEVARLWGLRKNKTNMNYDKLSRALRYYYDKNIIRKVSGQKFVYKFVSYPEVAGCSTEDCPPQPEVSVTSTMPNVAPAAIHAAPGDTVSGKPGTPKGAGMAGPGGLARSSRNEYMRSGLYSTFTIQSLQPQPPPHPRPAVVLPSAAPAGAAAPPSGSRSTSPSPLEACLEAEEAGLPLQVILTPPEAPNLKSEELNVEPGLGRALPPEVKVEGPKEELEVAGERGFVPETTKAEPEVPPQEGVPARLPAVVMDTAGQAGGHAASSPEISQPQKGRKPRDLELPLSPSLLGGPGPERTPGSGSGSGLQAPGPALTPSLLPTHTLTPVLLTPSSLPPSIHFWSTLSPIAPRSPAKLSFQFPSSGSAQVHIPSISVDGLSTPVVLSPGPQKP
How it was run: as §1

GABPA = target: T3, GABPA (Homo sapiens, UniProt Q06546 1-454)
T3 sequence: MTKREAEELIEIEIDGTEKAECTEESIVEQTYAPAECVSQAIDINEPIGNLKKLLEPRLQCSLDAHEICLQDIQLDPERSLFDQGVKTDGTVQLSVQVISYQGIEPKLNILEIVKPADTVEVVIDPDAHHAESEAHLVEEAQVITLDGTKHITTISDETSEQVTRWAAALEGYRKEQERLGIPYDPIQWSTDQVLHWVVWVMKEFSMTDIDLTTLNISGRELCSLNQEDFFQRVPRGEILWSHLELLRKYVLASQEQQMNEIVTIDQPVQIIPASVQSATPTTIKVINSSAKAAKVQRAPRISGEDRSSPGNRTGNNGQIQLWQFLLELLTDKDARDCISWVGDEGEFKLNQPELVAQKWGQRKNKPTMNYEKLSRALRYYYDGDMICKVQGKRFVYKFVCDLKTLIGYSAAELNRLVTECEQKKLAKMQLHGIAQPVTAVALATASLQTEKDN
How it was run: as §1

ERG = target: T4, ERG (Homo sapiens, UniProt P11308 1-479)
T4 sequence: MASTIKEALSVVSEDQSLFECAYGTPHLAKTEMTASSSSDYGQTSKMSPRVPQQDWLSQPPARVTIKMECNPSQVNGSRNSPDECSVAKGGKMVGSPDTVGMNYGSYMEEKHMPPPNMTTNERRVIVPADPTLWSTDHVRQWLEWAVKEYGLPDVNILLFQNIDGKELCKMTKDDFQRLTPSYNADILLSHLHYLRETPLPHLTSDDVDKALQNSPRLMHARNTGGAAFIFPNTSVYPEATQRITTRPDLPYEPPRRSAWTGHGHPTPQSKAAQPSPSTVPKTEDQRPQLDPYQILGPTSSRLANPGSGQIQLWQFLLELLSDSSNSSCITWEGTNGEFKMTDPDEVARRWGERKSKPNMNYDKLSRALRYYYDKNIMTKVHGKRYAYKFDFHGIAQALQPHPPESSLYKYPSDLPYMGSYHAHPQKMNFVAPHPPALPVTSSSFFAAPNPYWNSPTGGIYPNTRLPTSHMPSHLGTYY
How it was run: as §1

ELF1 = ELF1 (Homo sapiens, UniProt P32519 1-619)
How it was run: as §1

EHF = target: T5, EHF (Homo sapiens, UniProt Q9NZC4 1-300)
T5 sequence: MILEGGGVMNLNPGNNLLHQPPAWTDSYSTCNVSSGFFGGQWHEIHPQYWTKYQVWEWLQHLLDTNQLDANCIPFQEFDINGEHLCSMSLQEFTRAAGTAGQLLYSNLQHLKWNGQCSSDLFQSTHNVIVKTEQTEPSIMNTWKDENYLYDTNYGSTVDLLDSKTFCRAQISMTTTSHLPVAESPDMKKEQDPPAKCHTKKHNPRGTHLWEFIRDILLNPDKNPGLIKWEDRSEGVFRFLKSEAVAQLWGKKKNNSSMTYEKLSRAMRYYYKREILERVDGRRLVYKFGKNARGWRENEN
How it was run: as §1

SPI1 = SPI1 (Homo sapiens, UniProt P17947 1-270)
How it was run: as §1

SPIB = SPIB (Homo sapiens, UniProt Q01892 1-262)
How it was run: as §1

FEV = target: T6, FEV (Homo sapiens, UniProt Q99581 1-238)
T6 sequence: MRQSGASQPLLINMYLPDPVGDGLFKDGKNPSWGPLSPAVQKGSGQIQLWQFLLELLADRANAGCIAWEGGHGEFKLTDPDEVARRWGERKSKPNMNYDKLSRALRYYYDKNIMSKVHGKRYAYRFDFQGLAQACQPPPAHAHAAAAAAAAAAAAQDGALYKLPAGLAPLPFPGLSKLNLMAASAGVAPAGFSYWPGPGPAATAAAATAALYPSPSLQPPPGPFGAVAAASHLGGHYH
How it was run: as §1

Sequence of ELF1 (P32519 whole entry): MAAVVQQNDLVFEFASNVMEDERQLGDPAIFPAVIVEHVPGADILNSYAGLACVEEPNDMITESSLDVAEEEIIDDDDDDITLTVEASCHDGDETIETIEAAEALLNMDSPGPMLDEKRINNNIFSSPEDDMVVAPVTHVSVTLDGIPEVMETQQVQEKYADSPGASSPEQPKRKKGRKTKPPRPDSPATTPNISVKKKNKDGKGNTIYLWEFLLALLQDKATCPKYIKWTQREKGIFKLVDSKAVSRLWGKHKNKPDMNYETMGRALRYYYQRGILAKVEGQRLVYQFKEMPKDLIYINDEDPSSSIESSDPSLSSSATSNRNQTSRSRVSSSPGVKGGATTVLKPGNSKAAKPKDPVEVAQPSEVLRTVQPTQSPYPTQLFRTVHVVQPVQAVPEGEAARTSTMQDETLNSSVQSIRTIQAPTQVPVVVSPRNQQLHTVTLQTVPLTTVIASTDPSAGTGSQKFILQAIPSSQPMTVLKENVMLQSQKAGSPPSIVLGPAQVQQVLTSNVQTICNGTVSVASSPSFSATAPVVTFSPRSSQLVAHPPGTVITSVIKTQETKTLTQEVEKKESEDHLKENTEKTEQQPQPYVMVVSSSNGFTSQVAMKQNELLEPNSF
Sequence of SPIB (Q01892 whole entry): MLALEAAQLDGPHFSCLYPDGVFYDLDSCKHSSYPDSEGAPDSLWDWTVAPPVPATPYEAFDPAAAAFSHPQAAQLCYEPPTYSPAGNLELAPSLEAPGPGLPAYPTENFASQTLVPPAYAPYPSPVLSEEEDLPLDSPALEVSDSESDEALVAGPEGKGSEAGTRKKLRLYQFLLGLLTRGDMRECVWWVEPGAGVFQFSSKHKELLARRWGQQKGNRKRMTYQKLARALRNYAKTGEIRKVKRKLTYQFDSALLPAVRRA

## CGATGC
FLI1
  binding signal: 1.13 fold enrichment (6-mer frequency, TF over GST control)
ELK1
  binding signal: 1.1 fold enrichment (6-mer frequency, TF over GST control)
GABPA
  binding signal: 1.19 fold enrichment (6-mer frequency, TF over GST control)
ERG
  binding signal: 1.08 fold enrichment (6-mer frequency, TF over GST control)
ELF1
  binding signal: 1.02 fold enrichment (6-mer frequency, TF over GST control)
EHF
  binding signal: 1.09 fold enrichment (6-mer frequency, TF over GST control)
SPI1
  binding signal: 1.12 fold enrichment (6-mer frequency, TF over GST control)
SPIB
  binding signal: 1.06 fold enrichment (6-mer frequency, TF over GST control)
FEV
  binding signal: 1.07 fold enrichment (6-mer frequency, TF over GST control)
